The values that follow come from PubChem BioAssay (EPA / NIEHS).

As a reminder, the AC50 is the midpoint of the concentration-response curve, whichever way the signal moves.

Assay [1] can be described thus: ATG_TCF_b_cat_CIS: Attagene CIS-FACTORIAL HepG2 Assay for human T-Cell-Factor with beta-catenin (TCF/b-cat) (AID 2282965; active = hit-call score of the fitted dose curve at least 0.9, where 1 is the maximum; inactive = score below 0.9). The note with it: HepG2 TCF/beta-catenin cis-reporter transcription, actives raise or lower the signal. In a few lines:
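In this cis-format system, transfected HepG2 cells report endogenous transcription factor activity. Readout after 24 h exposure is reporter transcript abundance from RT-PCR and capillary electrophoresis, analysed for gain or loss of signal versus DMSO.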

Assay [2] can be described thus: ATG_TAL_CIS: Attagene CIS-FACTORIAL HepG2 Assay for human TAL Basal Promoter (AID 2282966; active = hit-call score of the fitted dose curve at least 0.9, where 1 is the maximum; inactive = score below 0.9;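 note: background control endpoint measuring basal TAL promoter reporter mRNA not a specific factor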). The note with it: HepG2 Attagene cis-factorial TAL promoter reporter; actives raise or lower the signal. In a few lines: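 After 24 hours of chemical exposure, transfected HepG2 cells yielded RNA that was converted to 6-FAM-labelled, HpaI-digested reporter fragments for capillary electrophoresis. Values derive from bidirectional fitting against DMSO controls.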

Assay [3] is described as follows: ATG_TGFb_CIS: Attagene CIS-FACTORIAL HepG2 Assay for human Transforming Growth Factor (TGF) (AID 2282967; active = hit-call score of the fitted dose curve at least 0.9, where 1 is the maximum; inactive = score below 0.9). The note with it: HepG2 Attagene CIS TGFb reporter, mRNA transcription; actives raise or lower the signal. In a few lines:
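Transient MRTU transfection of HepG2 (FuGene 6). Dose 24 h. TriZol RNA, oligo(dT) RT, PCR, 6-FAM primer extension, HpaI cut, CE. Bidirectional fit, DMSO = baseline.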

Assay [4] is described as follows: ATG_VDRE_CIS: Attagene CIS-FACTORIAL HepG2 Assay for human Vitamin D Receptor Element (VDRE) (AID 2282968; active = hit-call score of the fitted dose curve at least 0.9, where 1 is the maximum; inactive = score below 0.9). The note with it: HepG2 VDRE cis-reporter transcription, actives raise or lower the signal. Summed up: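 Transfected HepG2 reporter cells, chemical treatment 24 h. RNA isolated, cDNA amplified with reporter-specific primers, products analysed by capillary electrophoresis. Endpoint fitted in both directions versus DMSO.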

In assay [5] the target is Nuclear receptor subfamily 1 group I member 3 (Homo sapiens) (UniProt Q14994). As to the kind of experiment: ATG_CAR_TRANS: Attagene TRANS-FACTORIAL HepG2 Assay for human Constitutive Androstane Receptor (CAR) (AID 2282969).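 Note: activators raise reporter mRNA above DMSO so AC50 marks induction.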 The note with it: HepG2 Attagene TRANS-FACTORIAL CAR reporter. In a few lines: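 Steps: transient transfection of HepG2 with multiple GAL4-UAS reporter units; 24 h compound incubation; RNA isolation, RT-PCR, 6-FAM primer extension, HpaI digest; capillary electrophoresis. Gain-of-signal relative to DMSO negative control.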
Nuclear receptor subfamily 1 group I member 3 (Homo sapiens), sequence (Q14994 whole entry, looked up, the tested form may be a part): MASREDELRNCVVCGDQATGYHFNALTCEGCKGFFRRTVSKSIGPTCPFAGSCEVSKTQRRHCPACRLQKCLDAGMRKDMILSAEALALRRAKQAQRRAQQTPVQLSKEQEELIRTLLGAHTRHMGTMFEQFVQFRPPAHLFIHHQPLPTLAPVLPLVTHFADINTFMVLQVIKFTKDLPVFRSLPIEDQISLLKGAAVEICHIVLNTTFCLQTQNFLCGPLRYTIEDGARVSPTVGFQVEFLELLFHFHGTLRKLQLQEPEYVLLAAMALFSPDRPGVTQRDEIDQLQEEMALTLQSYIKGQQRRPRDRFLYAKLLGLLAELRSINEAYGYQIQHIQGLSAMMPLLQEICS

Assay [6] addresses Estrogen receptor (Homo sapiens) (UniProt P03372). As to the kind of experiment: ATG_ERa_TRANS: Attagene TRANS-FACTORIAL HepG2 Assay for human Estrogen Receptor alpha (ERa) (AID 2282970). The note with it: HepG2 Attagene TRANS ERa GAL4 reporter, mRNA. In a few lines:
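Liver-derived HepG2 cells expressing chimeric nuclear receptor-Gal4 proteins from transient transfection were exposed for 24 hours. Gain of reporter mRNA signal versus DMSO, read by capillary electrophoresis of FAM-labelled PCR products, was recorded.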

A short description of assay [7]: ATG_M_19_TRANS: Attagene TRANS-FACTORIAL HepG2 Assay for M19 Transcription Factor (Internal Marker) (AID 2282974). The settings on record: HepG2 Attagene TRANS-FACTORIAL M19 internal marker reporter. In a few lines: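 Background-control readout: after 24 h chemical exposure of transfected HepG2 carrying GAL4-driven reporter units, RNA was reverse-transcribed, amplified, fluorescently labeled and sized by capillary electrophoresis; gain-of-signal fit against DMSO.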

Assay [8] can be described thus: ATG_GAL4_TRANS: Attagene TRANS-FACTORIAL HepG2 Assay for GAL4 (Internal Marker) (AID 2282976). The note with it: HepG2 Attagene TRANS GAL4 internal marker reporter. In a few lines: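 First, HepG2 cells were transfected with reporter units under GAL4-UAS control. Next, they were treated with chemical for 24 h. Finally, RNA was reverse-transcribed, PCR-amplified, FAM-labelled and resolved by capillary electrophoresis, with induction scored against DMSO.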

The target of assay [9] is Glucocorticoid receptor (Homo sapiens) (UniProt P04150). As to the kind of experiment: ATG_GR_TRANS: Attagene TRANS-FACTORIAL HepG2 Assay for human Glucocorticoid Receptor (GR) (AID 2282978).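 Note: activators score as hits since higher reporter transcript over DMSO is fitted.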 The note with it: HepG2 Attagene TRANS GR reporter, mRNA transcription. In a few lines:
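Readout is reporter transcript from a chimeric GR-Gal4 acting on GAL4-UAS in transfected human HepG2 liver cells after 24 h exposure, quantified by RT-PCR and capillary electrophoresis. Activation fitted upward against DMSO.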

For assay [10], the target named is Bile acid receptor (Homo sapiens) (UniProt Q96RI1). In words: ATG_FXR_TRANS: Attagene TRANS-FACTORIAL HepG2 Assay for Farnesoid X Receptor (FXR) (AID 2282979).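 Note: hits raise reporter mRNA above DMSO so AC50 marks FXR activation.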 The settings on record: HepG2 Attagene TRANS FXR-GAL4 reporter transcription. In a few lines:
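Transient transfection of HepG2 with multiplexed GAL4-UAS reporter units; exogenous FXR-GAL4 chimera. Dose 24 h → TriZol RNA → oligo(dT) RT → PCR, 6-FAM primer extension, HpaI cut → CE. Gain vs DMSO.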

Assay [11] concerns the target Oxysterols receptor LXR-alpha (Homo sapiens) (UniProt Q13133). In words: ATG_LXRa_TRANS: Attagene TRANS-FACTORIAL HepG2 Assay for human Liver X Receptor alpha (LXRa) (AID 2282980). The settings on record: HepG2 Attagene TRANS reporter, LXRa transactivation. Summed up:
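Transfect HepG2 with GAL4-UAS multiplex reporter constructs (TRANS format, chimeric receptor-GAL4); treat 24 h; extract RNA, reverse-transcribe, PCR-amplify, FAM-label, HpaI-digest; resolve fragments by capillary electrophoresis. Upward response vs DMSO.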

The target of assay [12] is Oxysterols receptor LXR-beta (Homo sapiens) (UniProt P55055). As to the kind of experiment: ATG_LXRb_TRANS: Attagene TRANS-FACTORIAL HepG2 Assay for human Liver X Receptor beta (LXRb) (AID 2282981). The note with it: HepG2 Attagene TRANS GAL4-LXRb reporter, mRNA. Summed up: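 Liver-derived HepG2 cells transfected with Gal4-responsive reporters were dosed for 24 h. Activation was scored as rise in reporter mRNA, by RT-PCR and capillary electrophoresis, above DMSO baseline.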
Oxysterols receptor LXR-beta (Homo sapiens), sequence (P55055 whole entry, looked up, the tested form may be a part): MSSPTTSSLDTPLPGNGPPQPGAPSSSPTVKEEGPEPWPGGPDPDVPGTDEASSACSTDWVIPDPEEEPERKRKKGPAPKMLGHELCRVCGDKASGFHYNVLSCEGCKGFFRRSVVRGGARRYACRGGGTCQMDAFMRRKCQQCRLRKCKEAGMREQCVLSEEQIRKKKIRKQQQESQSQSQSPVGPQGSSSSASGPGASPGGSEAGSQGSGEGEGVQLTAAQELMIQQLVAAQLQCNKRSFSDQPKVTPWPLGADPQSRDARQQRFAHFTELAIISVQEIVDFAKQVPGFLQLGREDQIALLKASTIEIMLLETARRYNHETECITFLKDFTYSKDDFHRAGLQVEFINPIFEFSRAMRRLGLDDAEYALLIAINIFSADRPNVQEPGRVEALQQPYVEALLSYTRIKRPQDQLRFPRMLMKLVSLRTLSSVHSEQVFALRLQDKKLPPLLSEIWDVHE

Assay [13] has as its target Hepatocyte nuclear factor 4-alpha (Homo sapiens) (UniProt P41235). As to the kind of experiment: ATG_HNF4a_TRANS: Attagene TRANS-FACTORIAL HepG2 Assay for human Hepatocyte Nuclear Factor 4 alpha (HNF4a) (AID 2282982). The note with it: HepG2 HNF4a transactivation reporter, mRNA readout. In a few lines:
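Using HepG2 liver cells transfected with GAL4-UAS reporter units, chemical-induced mRNA increases were assessed after 24 hours. Fluorescent RT-PCR fragments were separated by capillary electrophoresis and compared with DMSO negative controls.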

Assay [14] in a line: ATG_M_32_TRANS: Attagene TRANS-FACTORIAL HepG2 Assay for M32 Transcription Factor (Internal Marker) (AID 2282984).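 Note: transcript level of a background control reporter unit measured by RT-PCR and capillary electrophoresis.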 The settings on record: HepG2 Attagene TRANS M32 internal marker reporter. Summed up:
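Fluorescence-detected mRNA induction, HepG2 liver cells, 24 h after dosing. Multiple GAL4-UAS reporter units introduced by transient transfection; background-control endpoint analysed for gain of signal against DMSO.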

The target in assay [15] is Nuclear receptor subfamily 4 group A member 2 (Homo sapiens) (UniProt P43354). As to the kind of experiment: ATG_NURR1_TRANS: Attagene TRANS-FACTORIAL HepG2 Assay for human Nuclear Receptor Related Protein 1 (NURR1) (AID 2282985). The settings on record: HepG2 Attagene TRANS reporter, mRNA readout. In a few lines: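 Chimeric NR-Gal4 proteins were expressed in human HepG2 cells bearing GAL4-UAS reporter units, and induced reporter mRNA was quantified 24 h post-dosing by RT-PCR and capillary electrophoresis.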
Nuclear receptor subfamily 4 group A member 2 (Homo sapiens), sequence (P43354 whole entry, looked up, the tested form may be a part): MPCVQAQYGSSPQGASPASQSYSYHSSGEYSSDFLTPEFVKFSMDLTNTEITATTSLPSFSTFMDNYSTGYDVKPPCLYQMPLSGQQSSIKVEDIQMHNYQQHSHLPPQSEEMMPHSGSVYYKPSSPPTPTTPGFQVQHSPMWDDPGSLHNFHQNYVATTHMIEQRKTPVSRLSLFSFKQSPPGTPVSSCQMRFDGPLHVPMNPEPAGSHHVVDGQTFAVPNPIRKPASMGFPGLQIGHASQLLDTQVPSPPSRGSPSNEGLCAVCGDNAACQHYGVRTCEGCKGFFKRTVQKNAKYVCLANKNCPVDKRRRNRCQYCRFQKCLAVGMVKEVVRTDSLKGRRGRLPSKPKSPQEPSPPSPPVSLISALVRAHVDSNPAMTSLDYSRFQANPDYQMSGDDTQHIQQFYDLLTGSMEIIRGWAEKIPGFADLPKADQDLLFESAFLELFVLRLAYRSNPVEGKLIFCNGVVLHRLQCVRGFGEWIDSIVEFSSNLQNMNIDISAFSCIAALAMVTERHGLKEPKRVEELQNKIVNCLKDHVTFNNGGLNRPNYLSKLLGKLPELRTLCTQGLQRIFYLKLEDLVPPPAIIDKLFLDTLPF

In assay [16] the target is Transcriptional activator Myb (Homo sapiens) (UniProt P10242). As to the kind of experiment: ATG_Myb_CIS: Attagene CIS-FACTORIAL HepG2 Assay for human Myeloblastosis (Myb) Proto-Oncogene Transcription Factor (AID 2282986; active = hit-call score of the fitted dose curve at least 0.9, where 1 is the maximum; inactive = score below 0.9). The settings on record: HepG2 Attagene CIS-FACTORIAL Myb reporter transcription; actives raise or lower the signal. In a few lines:
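Reporter mRNA is quantified by RT-PCR and capillary electrophoresis 24 h after dosing HepG2 cells transfected with cis-regulated reporter units, which track endogenous transcription factor activity. Gain and loss of signal are fitted versus DMSO baseline.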

Assay [17] has as its target X-box-binding protein 1 (Homo sapiens) (UniProt P17861). In words: ATG_Xbp1_CIS: Attagene CIS-FACTORIAL HepG2 Assay for human X-box Binding Protein 1 (XBP1) (AID 2282972; active = hit-call score of the fitted dose curve at least 0.9, where 1 is the maximum; inactive = score below 0.9). The settings on record: HepG2 XBP1 cis-element reporter, Attagene multiplex; actives raise or lower the signal. In a few lines:
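Multiplexed cis-reporter readout in transfected HepG2 liver cells. Exposure lasted 24 hours. Activity in either direction was fitted against DMSO as negative control and baseline.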

A short description of assay [18]: ATG_M_06_TRANS: Attagene TRANS-FACTORIAL HepG2 Assay for M06 Transcription Factor (Internal Marker) (AID 2282983).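 Note: reporter transcript level by RT-PCR then capillary electrophoresis fluorescence.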 The note with it: HepG2 Attagene TRANS M06 internal marker reporter. In a few lines: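 Background control endpoint: reporter mRNA from transiently transfected HepG2 after 24 h dosing, detected by RT-PCR with capillary electrophoresis fluorescence. Analysed for gain versus DMSO.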

Assay [19] concerns the target Steroid hormone receptor ERR1 (Homo sapiens) (UniProt P11474). As to the kind of experiment: ATG_ERRa_TRANS: Attagene TRANS-FACTORIAL HepG2 Assay for human Estrogen-Related Receptor alpha (ERRa) (AID 2282971). The note with it: HepG2 Attagene TRANS reporter, ERRa transactivation. In a few lines: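 Reporter transcript induction was quantified by RT-PCR and capillary electrophoresis of FAM-labelled, HpaI-cut products after 24 h treatment of HepG2 cells carrying transiently transfected GAL4-UAS reporter units and an exogenous ERRa-Gal4 fusion; activity scored as increase over DMSO.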

Assay [20] deals with Estrogen-related receptor gamma (Homo sapiens) (UniProt P62508). As to the kind of experiment: ATG_ERRg_TRANS: Attagene TRANS-FACTORIAL HepG2 Assay for human Estrogen-Related Receptor gamma (ERRg) (AID 2282977).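 Note: hits increase reporter signal over DMSO so potencies reflect activators.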 The settings on record: HepG2 Attagene TRANS reporter, ERRg transactivation. Summed up: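 Readout: fluorescent reporter-mRNA fragments resolved by capillary electrophoresis after RT-PCR and HpaI cut. Cells: transiently transfected HepG2 carrying GAL4-UAS reporters driven by exogenous NR-Gal4 chimeras, dosed 24 h. Activity fitted upward relative to DMSO baseline.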

Results filed as inconclusive are left out. Active and inactive are the calls of the source. Rule for the calls, unless noted: active = hit-call score of the fitted dose curve at least 0.9, where 1 is the maximum; inconclusive = response in the unintended direction; inactive = score below 0.9.

Oxysterols receptor LXR-alpha (Homo sapiens), sequence (Q13133 whole entry, looked up, the tested form may be a part): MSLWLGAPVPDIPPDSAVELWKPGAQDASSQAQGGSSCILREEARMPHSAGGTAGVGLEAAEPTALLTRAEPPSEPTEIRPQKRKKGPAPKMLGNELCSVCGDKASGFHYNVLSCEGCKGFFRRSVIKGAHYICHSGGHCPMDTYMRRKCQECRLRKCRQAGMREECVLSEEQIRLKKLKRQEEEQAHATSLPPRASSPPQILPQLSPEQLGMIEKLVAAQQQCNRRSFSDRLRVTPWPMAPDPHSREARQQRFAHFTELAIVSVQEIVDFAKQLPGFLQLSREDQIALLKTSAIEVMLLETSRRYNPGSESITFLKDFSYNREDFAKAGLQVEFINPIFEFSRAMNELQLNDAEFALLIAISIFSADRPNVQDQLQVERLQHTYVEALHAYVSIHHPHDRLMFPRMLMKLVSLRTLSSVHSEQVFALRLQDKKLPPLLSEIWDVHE
Transcriptional activator Myb (Homo sapiens), sequence (P10242 whole entry, looked up): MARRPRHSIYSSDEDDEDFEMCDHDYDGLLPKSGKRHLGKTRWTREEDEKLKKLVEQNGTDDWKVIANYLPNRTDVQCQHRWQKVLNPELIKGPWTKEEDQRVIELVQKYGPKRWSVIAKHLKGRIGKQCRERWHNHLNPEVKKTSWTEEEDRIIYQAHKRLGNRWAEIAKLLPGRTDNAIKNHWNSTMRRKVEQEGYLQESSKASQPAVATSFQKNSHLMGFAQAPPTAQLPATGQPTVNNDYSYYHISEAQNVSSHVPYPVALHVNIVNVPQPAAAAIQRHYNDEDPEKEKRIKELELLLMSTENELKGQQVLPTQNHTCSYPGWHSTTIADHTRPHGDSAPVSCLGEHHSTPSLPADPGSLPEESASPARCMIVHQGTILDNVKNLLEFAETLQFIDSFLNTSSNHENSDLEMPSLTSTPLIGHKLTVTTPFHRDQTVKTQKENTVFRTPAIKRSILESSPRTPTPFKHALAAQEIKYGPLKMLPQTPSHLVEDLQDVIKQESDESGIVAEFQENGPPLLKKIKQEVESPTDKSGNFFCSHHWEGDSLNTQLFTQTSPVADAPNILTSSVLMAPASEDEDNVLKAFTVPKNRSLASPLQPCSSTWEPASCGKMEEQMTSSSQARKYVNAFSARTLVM
Hepatocyte nuclear factor 4-alpha (Homo sapiens), sequence (P41235 whole entry, looked up, the tested form may be a part): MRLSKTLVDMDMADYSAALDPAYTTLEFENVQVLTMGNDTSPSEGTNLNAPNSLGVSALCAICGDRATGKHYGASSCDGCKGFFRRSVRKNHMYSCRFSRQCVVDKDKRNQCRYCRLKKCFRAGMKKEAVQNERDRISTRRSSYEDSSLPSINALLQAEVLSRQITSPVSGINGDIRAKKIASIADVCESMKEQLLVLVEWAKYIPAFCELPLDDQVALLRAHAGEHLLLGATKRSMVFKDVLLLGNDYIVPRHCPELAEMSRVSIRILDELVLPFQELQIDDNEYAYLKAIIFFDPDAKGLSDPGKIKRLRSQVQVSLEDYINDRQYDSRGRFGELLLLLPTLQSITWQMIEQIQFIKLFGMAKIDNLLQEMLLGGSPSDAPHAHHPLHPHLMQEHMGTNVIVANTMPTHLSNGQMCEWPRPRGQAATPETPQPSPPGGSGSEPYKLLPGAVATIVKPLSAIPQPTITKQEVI
Estrogen receptor (Homo sapiens), sequence (P03372 whole entry, looked up, the tested form may be a part): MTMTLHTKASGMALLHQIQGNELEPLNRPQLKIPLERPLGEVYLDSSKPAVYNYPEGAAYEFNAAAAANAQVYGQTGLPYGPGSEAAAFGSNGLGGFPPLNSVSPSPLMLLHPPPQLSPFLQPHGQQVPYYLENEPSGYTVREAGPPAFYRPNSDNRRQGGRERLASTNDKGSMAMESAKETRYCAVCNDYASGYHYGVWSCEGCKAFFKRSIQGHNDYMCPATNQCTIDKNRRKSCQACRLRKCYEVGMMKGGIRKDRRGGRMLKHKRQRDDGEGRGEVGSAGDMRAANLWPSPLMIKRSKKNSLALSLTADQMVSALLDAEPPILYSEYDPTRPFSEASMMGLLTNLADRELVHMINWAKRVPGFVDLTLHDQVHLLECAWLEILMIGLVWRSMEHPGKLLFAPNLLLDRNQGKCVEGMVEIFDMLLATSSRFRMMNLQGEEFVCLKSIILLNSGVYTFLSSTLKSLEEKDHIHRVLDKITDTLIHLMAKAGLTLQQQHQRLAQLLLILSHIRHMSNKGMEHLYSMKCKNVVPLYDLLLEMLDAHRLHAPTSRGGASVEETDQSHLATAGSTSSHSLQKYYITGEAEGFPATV
Steroid hormone receptor ERR1 (Homo sapiens), sequence (P11474 whole entry, looked up, the tested form may be a part): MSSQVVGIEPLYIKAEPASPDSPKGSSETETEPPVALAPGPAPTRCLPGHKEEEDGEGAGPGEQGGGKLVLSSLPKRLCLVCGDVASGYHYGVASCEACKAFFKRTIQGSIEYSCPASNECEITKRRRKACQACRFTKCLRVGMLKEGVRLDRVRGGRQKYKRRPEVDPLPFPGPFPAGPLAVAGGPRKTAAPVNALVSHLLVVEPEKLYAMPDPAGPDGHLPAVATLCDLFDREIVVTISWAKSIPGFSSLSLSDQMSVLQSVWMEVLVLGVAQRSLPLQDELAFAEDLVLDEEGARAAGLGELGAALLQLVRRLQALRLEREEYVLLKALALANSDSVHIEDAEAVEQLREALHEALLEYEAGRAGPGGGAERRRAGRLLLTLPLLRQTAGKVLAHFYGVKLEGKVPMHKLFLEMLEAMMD
Bile acid receptor (Homo sapiens), sequence (Q96RI1 whole entry, looked up, the tested form may be a part): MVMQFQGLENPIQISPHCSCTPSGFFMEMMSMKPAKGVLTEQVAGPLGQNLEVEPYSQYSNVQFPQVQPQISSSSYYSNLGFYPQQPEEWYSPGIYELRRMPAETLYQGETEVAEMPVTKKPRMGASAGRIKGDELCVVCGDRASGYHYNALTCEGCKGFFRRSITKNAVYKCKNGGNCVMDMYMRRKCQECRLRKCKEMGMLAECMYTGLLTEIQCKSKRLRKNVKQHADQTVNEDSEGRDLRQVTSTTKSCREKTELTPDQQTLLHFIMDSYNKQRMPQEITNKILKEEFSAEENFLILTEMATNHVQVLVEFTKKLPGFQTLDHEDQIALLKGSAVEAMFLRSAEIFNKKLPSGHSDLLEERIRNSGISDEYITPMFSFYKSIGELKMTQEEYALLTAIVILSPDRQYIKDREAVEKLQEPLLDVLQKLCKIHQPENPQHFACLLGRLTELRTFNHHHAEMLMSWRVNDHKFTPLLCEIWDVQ
X-box-binding protein 1 (Homo sapiens), sequence (P17861 whole entry, looked up): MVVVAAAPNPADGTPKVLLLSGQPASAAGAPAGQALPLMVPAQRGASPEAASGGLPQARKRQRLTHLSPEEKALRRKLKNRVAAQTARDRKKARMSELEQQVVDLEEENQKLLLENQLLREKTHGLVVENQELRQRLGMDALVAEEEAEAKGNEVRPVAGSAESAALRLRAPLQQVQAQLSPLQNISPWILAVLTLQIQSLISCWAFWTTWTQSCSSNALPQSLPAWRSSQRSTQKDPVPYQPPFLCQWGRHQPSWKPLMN

On to `C=CC(C)(CCC=C(C)C)OC(=O)CC` (stereo unspecified), for which the call in assay [1], in [2], in assay [3], in assay [4], in assay [5] and in assay [6] was inactive. The compound was classed as inactive in assay [7], in [8], in assay [9], in [10], in [11] and in assay [12]. Moreover, the compound was called inactive in assay [13], in [14], in [15] and in assay [16].
`O=c1cc[nH]cc1`: the result in assay [1], in assay [2], in assay [4], in assay [5], in [17] and in [10] was inactive. Further, the call in assay [11], in assay [13], in assay [18], in [14], in assay [15] and in [16] was inactive. Besides, the AC50 in [3] is 82.3 nM (active).
In the case of `CC(=O)Oc1c(C)c(C)c2c(c1C)CC[C@@](C)(CCC[C@H](C)CCC[C@H](C)CCCC(C)C)O2`, the result in [1], in [2], in [3], in assay [4], in [6] and in [19] was inactive. Further, the result in assay [7], in assay [12], in assay [13], in [14], in assay [15] and in assay [16] was inactive.
`CCCCCC#CC(=O)OC`: the outcome in [1], in [2], in [3], in assay [4], in assay [5] and in assay [6] was inactive. Moreover, the call in assay [7], in assay [11], in assay [18], in assay [14] and in assay [16] was inactive.
Take `O=C1CCCCCCCCCCCC(=O)OCCO1`: the compound was called inactive in assay [1], in [2], in [3], in assay [4], in assay [5] and in assay [19]. The compound was called inactive in [17], in [7], in assay [20], in assay [9], in assay [13] and in assay [14]. Moreover, the result in [15] and in [16] was inactive.
